# NPC1 prom act – qHTS Assay for NPC1 Promoter Activators; Huh7 NPC1 promoter luciferase reporter, 24 h; Potency, µM (highest dose often 9.22 µM), usual class: activators; actives 2.4% (n = 320,000); note: nearly all actives have a fitted effect of over 60% in size
#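 Quantitative HTS used a cell-based reporter: Huh7 cells stably bearing the NPC1 promoter upstream of luciferase were treated with compounds for 24 h, and promoter activation was read as luminescence.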
# SMN2 splice enh – qHTS Assay for Enhancers of SMN2 Splice Variant Expression; HEK293 SMN2-luciferase splicing reporter, luminescence, 30-36 h; Potency, µM (top dose mostly 46.1 µM), usual class: activators; actives 2.8% (n = 210,000); AID 1458, 2008; note: nearly all actives have a fitted effect of over 55% in size
#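 qHTS luciferase splicing reporter: luminescence rises when SMN2 exon 7 is included in transfected HEK293 cells. Compound exposure lasted 30-36 h at 37C, with 4.5 mM final sodium butyrate as control, followed by a ONE-Glo read.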
# ELG1 DNA repair – qHTS screen for small molecules that inhibit ELG1-dependent DNA repair in human embryonic kidney (HEK293T) cells expressing luciferase-tagged ELG1; HEK293T ELG1-luciferase reporter, luminescence, 16 h; DNA damage induced by 5-fluorouridine; Potency, µM (highest dose often 46.1 µM), usual class: inhibitors; actives 2.3% (n = 330,000); note: nearly all actives have a fitted effect of over 55% in size
#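 Overnight (16 hr) co-exposure of 2,000 cells/well to 5-fluorouridine and compound at 37 °C preceded detection. Luciferase was quantified via ONE-Glo luminescence; loss of signal denotes inhibition.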
# ELG1 genotoxic – qHTS screen for small molecules that induce genotoxicity in human embryonic kidney (HEK293T) cells expressing luciferase-tagged ELG1; actives 1.3% (n = 330,000); Potency, µM (series often up to 46 µM), most hits filed as activators; HEK293T ELG1-luciferase reporter, luminescence, 16 h; note: nearly all actives have a fitted effect of over 60% in size
#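 HEK293T cells expressing luciferase-tagged ELG1 were treated with compound or DMSO for 16 hr at 37°C. Luciferase activity was then read after 30 min with ONE-Glo at room temperature; rising signal flags genetic stress.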
# FLuc modulator – qHTS profiling assay for firefly luciferase inhibitor/activator using purifed enzyme and Km concentrations of substrates (counterscreen for miR-21 project) | Luciferin 4-monooxygenase (Photinus pyralis), P08659 | purified FLuc, Km substrates, luminescence inhibition | Potency, µM (highest dose often 57.5 µM), actives largely listed as inhibitors | actives 6.9% (n = 360,000) | AID 588342, 2011; note: nearly all actives have a fitted effect of over 55% in size
# Target sequence (P08659 whole entry, looked up): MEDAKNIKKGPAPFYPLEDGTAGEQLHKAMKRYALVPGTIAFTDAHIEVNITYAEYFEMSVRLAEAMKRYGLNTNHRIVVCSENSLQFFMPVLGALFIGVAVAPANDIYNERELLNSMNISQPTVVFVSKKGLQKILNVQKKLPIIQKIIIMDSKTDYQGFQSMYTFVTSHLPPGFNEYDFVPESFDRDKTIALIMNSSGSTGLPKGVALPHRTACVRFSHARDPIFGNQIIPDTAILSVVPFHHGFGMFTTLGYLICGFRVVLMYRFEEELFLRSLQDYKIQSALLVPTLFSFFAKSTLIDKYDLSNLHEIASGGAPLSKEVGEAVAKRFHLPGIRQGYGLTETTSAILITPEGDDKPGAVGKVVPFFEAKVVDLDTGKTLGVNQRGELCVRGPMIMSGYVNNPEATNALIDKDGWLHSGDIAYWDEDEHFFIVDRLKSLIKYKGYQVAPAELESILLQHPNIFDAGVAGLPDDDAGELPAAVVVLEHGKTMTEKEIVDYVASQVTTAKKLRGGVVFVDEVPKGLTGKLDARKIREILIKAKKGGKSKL
#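 Biochemical qHTS of compounds, final roughly 60 µM downward over six points, against 10 nM purified firefly luciferase using Km concentrations of substrates (10 uM D-luciferin, 10 uM ATP) in Tris acetate pH 7.5 buffer; luminescence output.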
# Rab9 prom act – qHTS Assay for Rab9 Promoter Activators | Huh7 Rab9 promoter-luciferase reporter, luminescence, 24 h | Potency, µM (titrated, usually from 9.22 µM), usual class: activators | actives 2.8% (n = 320,000); note: nearly all actives have a fitted effect of over 60% in size
#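 Luciferase signal after 10 min detection reagent at ambient indicates Rab9 promoter upregulation; stably transfected Huh7 cells were treated 24 h with compound in DMSO at 37 °C, 5% CO2.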
# Hits are given with their value; – = inactive; ? = inconclusive; · = not tested or not shown; [ ] = another dose, or the depositor's remark. Shown are actives, neighbours in structure and some others; about 9.2% of the full set was active somewhere. Calls come from the whole dose curve; as a rule, active = well fitted curve in the direction sought with a large enough effect; inconclusive = small, poorly fitted or top-dose-only effect, or another doubt; inactive = no such curve, though single readings can be large; an effect the other way counts as inactive or inconclusive.
SMILES,NPC1 prom act,SMN2 splice enh,ELG1 DNA repair,ELG1 genotoxic,FLuc modulator,Rab9 prom act
Cn1c(=NC(=O)COc2ccccc2)sc2cccc(F)c21,3.5µM,·,?,?,?,1.8µM
O=C(c1cc(COc2ccc(F)cc2Cl)on1)N1CCCCCC1,1.78µM,·,?,?,6.75µM,2µM
COC(=O)c1ccc(NC(=S)Nc2ccccc2)cc1,–,–,–,?,?,–
O=C(NCCn1ccc2ccccc21)c1ccc2c(c1)OCO2,0.891µM,8.91µM,?,2.31µM,6.75µM,1.12µM
Cn1c(N=Nc2ccc(N3CCOCC3)cc2)[n+](C)c2ccccc21,–,–,–,–,7.57µM,–
Cc1cc2c(s1)c1cnn(-c3ccccc3)c(=O)c1n2C,–,·,–,–,6.75µM,?
Cc1cc(C)cc(OCC(=O)Nc2nonc2NC(=O)COc2cc(C)cc(C)c2)c1,–,–,–,–,–,–
COc1ccccc1N1CCN(C(=O)c2cc3c(=O)n(C)c4ccccc4c3n2C)CC1,–,–,16.4µM,–,–,–
CN(C)S(=O)(=O)Oc1cccc(C(=O)Nc2ccc(Cl)c(Cl)c2)c1,3.5µM,–,?,–,4.8µM,2µM
Cc1ccc(C(=O)Nc2ccc(N3CCCC3)cc2)cc1,?,11.2µM,?,?,?,1.78µM
CCN1C(c2ccccc2)=C(c2ccccc2)S/C1=C/C=C1\SC(=S)N(C)C1=O,–,–,10µM,–,?,–
COc1ccc(-c2nn(-c3ccccc3)cc2C#N)cc1,?,–,?,?,5.4µM,3.5µM
COc1ccc(OC)c2c1sc(=NC(=O)c1ccco1)n2C,–,–,–,?,–,–
Fc1cccc2sc(Nc3nc4c(F)cccc4s3)nc12,?,16µM,–,–,4.3µM,?
N=c1n(CCO)c2ccccc2n1Cc1ccccc1F,·,–,·,·,–,·
O=C(O)c1cccc(NC(=O)c2cn(-c3ccccc3)nc2-c2cccc(Br)c2)c1,–,·,–,–,?,–
COCC(C)NC(=O)CCc1nnc(C2(c3ccc(Cl)cc3)CCC2)o1 (centres undefined),–,·,?,?,24µM,?
CS(=O)(=O)c1ccc(-c2csc(N3CCC(C(N)=O)CC3)n2)cc1,·,·,·,·,–,·
CCc1ccc(-c2nc(CSCC(=O)NCc3ccc(C)cc3)c(C)o2)cc1,·,–,·,·,19µM,·
Cc1ccc(NC(=O)c2cc3ccccc3oc2=O)cc1S(=O)(=O)N(C)C,–,·,?,–,0.076µM,–
Cc1cc(O)c(-c2cc(C(=O)Nc3cccnc3)[nH]n2)cc1C,0.251µM,·,?,3.66µM,1.9µM,1µM
COc1ccc(C)cc1NC(=O)n1ncc2c(C)cccc21,–,·,–,–,7.6µM,–
Cc1cc(C)n(CCc2nc3c4ccccc4nc(SCc4ccc(Cl)cc4)n3n2)n1,·,·,·,·,–,·
O=C(Nc1nnc(-c2ccc3c(c2)CCCC3)o1)c1ccc(Cl)cc1Cl,–,–,–,–,–,–
Cc1nn(-c2ccccc2)c(N)c1N=Nc1ccccc1,2.8µM,13µM,?,?,6.7µM,2µM
SMILES,NPC1 prom act,SMN2 splice enh,ELG1 DNA repair,ELG1 genotoxic,FLuc modulator,Rab9 prom act
COc1cccc2c1cc1c(=O)n(CC(=O)O)nc(C)n12,·,–,·,·,–,·
Cc1cc(NC(=O)c2ccc3c(c2)OCCO3)ccc1NC(=O)c1ccco1,?,11.2µM,?,–,0.757µM,?
CCn1c(/C=C/c2ccccc2F)nc2ccccc2c1=O,–,·,?,–,–,–
COc1ccccc1N1C(=N)S/C(=C\c2ccc(-c3ccccc3C(=O)O)o2)C1=O,–,–,–,–,?,–
COc1ccc2c(c1)Cc1sc(NC(=O)c3cccs3)nc1-2,4µM,?,?,?,?,2.8µM
Cc1cc(OCC(=O)N2CCCCCC2)ccc1[N+](=O)[O-],?,13µM,?,?,17µM,?
Cc1csc(NC(=O)c2cc(-c3ccncc3)nc3ccccc23)n1,–,–,?,–,?,–
CC(C)(C)c1ccccc1NC(=O)C1=COCCO1,–,·,?,–,–,–
Cn1c(=O)c(C(=O)Nc2ccccn2)c(O)c2ccccc21,?,·,?,?,4.8µM,2.8µM
CN1C(=O)/C(=C/c2cn(CC(=O)N3CCCCC3)c3ccccc23)c2ccccc21,–,–,20.6µM,–,?,–
COc1ccc(-n2c(C)c(C)c3c(NCCCO)ncnc32)cc1,?,·,?,–,?,?
NC(=O)c1cc2ccc(O)cc2oc1=Nc1ccccc1,?,–,2.3µM,–,–,–
O=C(NCCOc1ccccc1)C(=O)c1c[nH]c2ccccc12,–,·,?,–,27µM,–
CC(NC(=O)c1cc(COc2ccccc2)on1)c1nccs1 (centres undefined),1.4µM,·,?,8.2µM,4.8µM,1.4µM
O=C(Nc1nccs1)c1cc(-c2ccncc2)nc2ccccc12,–,–,–,–,–,–
O=C(N[C@@H](Cc1ccccc1)C(=O)N1CCN(S(=O)(=O)c2ccc(F)cc2)CC1)c1ccco1,–,·,–,–,–,–
Cn1ccnc1SCC(=O)Nc1ccc2nc(SCC(=O)NC3CC3)sc2c1,?,–,?,13µM,19µM,?
S=C(NCC1CCCO1)N1CCN(c2nc(-c3ccc(Cl)cc3)cs2)CC1 (centres undefined),–,–,12µM,–,?,–
COc1ccc(OC)c(N=c2oc3cc(O)ccc3cc2C(N)=O)c1,–,–,?,–,21µM,–
COc1ccc(-c2cc(N3C(=O)Nc4ccccc4N3O)n[nH]2)c(OC)c1,–,–,–,–,15µM,–
Cc1ccc(-c2cn3cccnc3n2)cc1,2.82µM,·,?,–,15.1µM,?
COc1ccc(C2CC(=O)c3ccccc3O2)cc1 (centres undefined),?,–,?,?,15.1µM,?
COc1ccc(/C=C/C(=O)OCC(=O)Nc2ccc(Cl)c(S(=O)(=O)N(C)C)c2)cc1OC,–,–,?,–,23.9µM,–
Cn1c(=O)[nH]c(=O)c2c1nc(N1CCOCC1)n2Cc1ccccc1,·,–,·,·,–,·
COC(=O)c1ccc(NC(=O)Nc2ccc3c(c2)nc(C)n3C)cc1,?,·,–,–,?,?
COc1cccc(/C=C/C(=O)c2ccc3c(c2)OCCO3)c1OC,3.2µM,·,?,?,0.76µM,?
CCOc1ccc(C(=O)Cc2cc(OC)c(OC)cc2[N+](=O)[O-])cc1,?,–,–,–,–,?

# From PubChem BioAssay
